From PubChem BioAssay
A number with no mark means an inactive call. No rule for the calls is given here.

Target: Pantothenate synthetase (Mycobacterium tuberculosis (strain ATCC 25618 / H37Rv)) (UniProt P9WIL5)
Experiment: Coupled enzyme confirmation of inhibitors against recombinant Mtb PanC (AID 375);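 also: 0% = full reaction with vehicle and 100% = no enzyme background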
Settings: coupled enzyme assay; at 10 µM, hits give high values

Pantothenate synthetase (Mycobacterium tuberculosis (strain ATCC 25618 / H37Rv)), sequence (P9WIL5 whole entry, looked up): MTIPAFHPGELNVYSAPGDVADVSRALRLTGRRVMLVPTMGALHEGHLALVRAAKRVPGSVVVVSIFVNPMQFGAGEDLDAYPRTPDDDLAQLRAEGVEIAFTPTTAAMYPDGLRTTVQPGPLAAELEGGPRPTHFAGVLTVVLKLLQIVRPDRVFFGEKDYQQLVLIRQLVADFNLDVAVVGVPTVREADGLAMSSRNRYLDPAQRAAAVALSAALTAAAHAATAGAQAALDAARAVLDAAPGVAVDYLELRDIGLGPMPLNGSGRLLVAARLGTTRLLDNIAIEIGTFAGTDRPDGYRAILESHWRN

Compound | inhibition [%]
Cc1[nH]c2ccccc2c(=O)c1CN1CCCCC1 | 0
COc1ccc(NC(=O)C2CCCN2S(=O)(=O)c2cccc3cccnc23)c(OC)c1 (stereo not drawn) | 6
O=C(c1cnc2n(c1=O)CCS2)N1CCc2ccccc21 | 2
O=C1[C@@H]2C(c3ccccc3Cl)=NO[C@@H]2C(=O)N1Cc1ccccc1 | 0
O=S(=O)(NCC1CCCO1)c1cc(Cl)ccc1Br (stereo not drawn) | 0
COc1ccc(CNC(=O)c2cc3c(=O)n4ccccc4nc3n(Cc3ccco3)c2=N)cc1 | 0
CCn1nc(C(=O)OCC(=O)N2CCc3ccccc32)c2ccccc2c1=O | 7
CN(C)c1ccc(CNn2cnnc2)cc1 | 2
CCCCN(CC)CCNC(=O)c1cc2c(C)nc3ccccc3c2o1 | 10
CN=C1CC(C)(C)CC(=O)/C1=C(/O)CCC(=O)NC | 0
CCOC(=O)C1=C(c2ccccc2)Nc2nc(C)nn2C1c1cccc(OC)c1OC (stereo not drawn) | 0
COc1cc2c(cc1OC)CN(CC(=O)Nc1cccc(C)c1)CC2 | 11
CC[C@H](C)C(=O)O[C@H]1C[C@@H](C)C=C2C=C[C@H](C)[C@H](CC[C@@H]3C[C@@H](O)CC(=O)O3)[C@H]21 | 5
O=C(NCc1cccs1)c1cc2c(s1)CCCC2 | 0
COc1ccc(NC(=O)c2cc(C(C)C)on2)c(OC)c1 | 0
COc1ccc2c(c1OC)C(=O)OC2CC(=O)c1ccc(O)cc1 (stereo not drawn) | 0
COc1ccc(OC)c(-c2nc3c(C)n[nH]c(=O)c3[nH]2)c1 | 0
O=C(O)c1cc(/C=N\O)ccc1OCc1ccccc1 | 3
CCS(=O)(=O)CCn1c([N+](=O)[O-])cnc1C | 7
O=S(=O)(c1cccc2nsnc12)N1CCN(c2ncccn2)CC1 | 0
Cc1cccc(NC(=O)CN(C)S(=O)(=O)c2ccccc2)n1 | 7
CCOc1cc(/C=N/n2cnnc2)cc(Br)c1O | 0
COc1ccc(S(=O)(=O)N2CCN(S(=O)(=O)c3ccc4c(c3)OCCO4)CC2)cc1C | 0
